# PubChem BioAssay
# Values without a mark were called inactive. A call without a number means that no potency is given here. For part of these data: Potency and affinity values are given separately. Activity calls are given as the source filed them. Unless noted, how the calls were made is not given here.
# Columns and labels:
# [1] = antimalarial activity against Dd2 strain (AID 2302;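 active means growth inhibition above 50% at the single 2 µM test dose, taken to imply half-maximal potency below 2 µM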); conditions: P. falciparum Dd2 in RBCs, LDH growth readout, 72 h; at 2 µM; active compounds read high
# [2] = HepG2 cytotoxicity, primary screen, cytotoxicity control for P. falciparum antimalarial project, cell-based, ATP luminescence (AID 2303;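 active means inhibition above 50%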); conditions: HepG2 viability, 24-48 h, at 10 µM, active compounds read high
# [3] = target: L-lactate dehydrogenase (Plasmodium falciparum (isolate CDC / Honduras)) (UniProt Q27743); assay: PfLDH activity inhibition – cell lysate, 3D7 strain, counter-screen for P. falciparum growth inhibition project (AID 2304); conditions: P. falciparum 3D7 crude extract, LDH APAD/NBT absorbance; at 2 µM; active compounds read high
# [4] = inhibition of 3D7 malaria parasite growth – strain 3D7 (AID 2306); conditions: P. falciparum 3D7 erythrocytic growth, LDH absorbance, 72 h; at 2 µM; active compounds read high
# [5] = target: Calcium-dependent protein kinase 1 (Plasmodium falciparum (isolate 3D7)) (UniProt P62344); assay: PfCDPK1 kinase inhibitors, biochemical, TCAMS library (AID 1159585; cut-off not given, nearly all actives have IC50 up to about 0.98 µM;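 further: inhibitors leave more ATP so luminescence rises with inhibition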); conditions: recombinant PfCDPK1, Kinase-Glo ATP depletion luminescence
# [6] = target: Plasmodium falciparum protein kinase 6 (PK6, PF3D7_1337100) (UniProt Q8IDW1); assay: PfPK6 kinase inhibitors, biochemical, TCAMS library (AID 1159586); conditions: recombinant PfPK6, Kinase-Glo ATP depletion luminescence
# [7] = target: Protein kinase 7 (PK7), Plasmodium falciparum 3D7 (PF3D7_0213400) (UniProt Q7YTF7); assay: inhibition of Plasmodium PK7 catalytic activity – biochemical, TCAMS antimalarial set, Kinase-Glo luminescence (AID 1159587); conditions: recombinant PfPK7, Kinase-Glo ATP depletion luminescence
# [8] = target: Calcium-dependent protein kinase 4 (Plasmodium falciparum (isolate 3D7)) (UniProt Q8IBS5); assay: PfCDPK4 kinase inhibitors, biochemical, TCAMS library (AID 1159588; cut-off not given, nearly all actives have IC50 up to about 0.91 µM); conditions: recombinant PfCDPK4, Kinase-Glo ATP depletion luminescence
# Sequence of Calcium-dependent protein kinase 4 (Plasmodium falciparum (isolate 3D7)) (Q8IBS5 whole entry, looked up): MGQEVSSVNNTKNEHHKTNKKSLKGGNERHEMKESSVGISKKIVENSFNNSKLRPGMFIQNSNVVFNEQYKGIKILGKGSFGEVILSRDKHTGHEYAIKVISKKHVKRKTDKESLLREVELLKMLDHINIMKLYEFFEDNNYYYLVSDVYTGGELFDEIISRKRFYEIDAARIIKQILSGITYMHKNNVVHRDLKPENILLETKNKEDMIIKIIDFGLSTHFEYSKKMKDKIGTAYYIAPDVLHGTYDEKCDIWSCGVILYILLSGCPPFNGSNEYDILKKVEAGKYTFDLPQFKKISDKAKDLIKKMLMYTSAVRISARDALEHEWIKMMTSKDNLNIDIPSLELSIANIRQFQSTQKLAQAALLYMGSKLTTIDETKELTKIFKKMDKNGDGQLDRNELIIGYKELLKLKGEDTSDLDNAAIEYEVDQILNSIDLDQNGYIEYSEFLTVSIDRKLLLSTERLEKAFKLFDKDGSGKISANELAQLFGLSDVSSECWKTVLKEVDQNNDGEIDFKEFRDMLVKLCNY
# Sequence of Protein kinase 7 (PK7), Plasmodium falciparum 3D7 (PF3D7_0213400) (Q7YTF7 1-343): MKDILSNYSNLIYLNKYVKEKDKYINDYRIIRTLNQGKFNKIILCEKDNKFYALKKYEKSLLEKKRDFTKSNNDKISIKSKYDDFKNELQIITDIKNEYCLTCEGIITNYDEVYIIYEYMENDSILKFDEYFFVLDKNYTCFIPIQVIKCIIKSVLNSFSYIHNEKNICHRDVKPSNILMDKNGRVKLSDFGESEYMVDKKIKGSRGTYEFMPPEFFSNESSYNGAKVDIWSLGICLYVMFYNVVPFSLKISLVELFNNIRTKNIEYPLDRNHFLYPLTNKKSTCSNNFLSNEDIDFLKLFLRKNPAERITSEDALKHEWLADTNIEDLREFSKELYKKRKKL
# Sequence of Plasmodium falciparum protein kinase 6 (PK6, PF3D7_1337100) (Q8IDW1 1-305): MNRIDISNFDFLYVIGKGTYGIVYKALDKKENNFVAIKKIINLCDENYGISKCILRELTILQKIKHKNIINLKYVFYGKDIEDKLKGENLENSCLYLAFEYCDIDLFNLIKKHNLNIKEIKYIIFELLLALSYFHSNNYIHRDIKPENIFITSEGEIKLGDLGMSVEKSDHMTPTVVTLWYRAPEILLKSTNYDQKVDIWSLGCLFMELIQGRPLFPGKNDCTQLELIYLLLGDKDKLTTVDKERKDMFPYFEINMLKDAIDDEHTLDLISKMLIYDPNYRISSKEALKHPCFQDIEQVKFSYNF
# Sequence of L-lactate dehydrogenase (Plasmodium falciparum (isolate CDC / Honduras)) (Q27743 whole entry, looked up): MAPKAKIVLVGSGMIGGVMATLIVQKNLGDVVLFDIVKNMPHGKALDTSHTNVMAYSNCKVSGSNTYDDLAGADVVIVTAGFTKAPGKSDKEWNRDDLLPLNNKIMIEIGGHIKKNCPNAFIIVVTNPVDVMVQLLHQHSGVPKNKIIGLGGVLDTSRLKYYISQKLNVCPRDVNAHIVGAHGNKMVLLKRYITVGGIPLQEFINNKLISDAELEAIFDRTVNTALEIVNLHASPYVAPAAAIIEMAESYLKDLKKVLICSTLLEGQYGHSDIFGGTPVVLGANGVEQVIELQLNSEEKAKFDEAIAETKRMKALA
# Sequence of Calcium-dependent protein kinase 1 (Plasmodium falciparum (isolate 3D7)) (P62344 whole entry, looked up): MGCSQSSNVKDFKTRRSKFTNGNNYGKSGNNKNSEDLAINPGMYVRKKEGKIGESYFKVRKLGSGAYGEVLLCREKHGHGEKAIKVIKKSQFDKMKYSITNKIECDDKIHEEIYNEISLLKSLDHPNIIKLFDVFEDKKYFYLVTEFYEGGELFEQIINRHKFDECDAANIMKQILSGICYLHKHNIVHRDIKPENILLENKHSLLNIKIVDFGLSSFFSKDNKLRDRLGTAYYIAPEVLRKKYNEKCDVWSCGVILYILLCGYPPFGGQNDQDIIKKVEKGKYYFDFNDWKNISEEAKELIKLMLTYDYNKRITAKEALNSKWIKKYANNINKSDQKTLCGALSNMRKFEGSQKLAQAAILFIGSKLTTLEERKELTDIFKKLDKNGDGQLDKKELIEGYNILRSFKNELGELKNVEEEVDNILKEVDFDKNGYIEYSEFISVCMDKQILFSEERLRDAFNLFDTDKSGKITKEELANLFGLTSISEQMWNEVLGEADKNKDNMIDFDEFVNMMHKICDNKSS
Structure (SMILES),growth inhibition [1],inhibition [2],inhibition [3],growth inhibition [4],outcome [5],outcome [6],outcome [7],outcome [8]
O=C(Nc1ccc(Oc2ccccc2)cc1)N1CCC(CCN2CCC(c3c[nH]c4ccccc34)CC2)CC1,36%,42%,7%,100% (active),inactive,inactive,inactive,inactive
COc1ccc2nccc(NC(=O)C3CCC(NCc4ccc5c(c4)NC(=O)CS5)CC3)c2c1 (stereo not drawn),19%,0%,-4%,94% (active),inactive,inactive,inactive,inactive
NC(=O)c1cccc(C(=O)Nc2cccc(-c3cccc(-c4nc5ccc(C(F)(F)F)cc5[nH]4)c3)c2)c1,85% (active),71% (active),-5%,100% (active),inactive,inactive,inactive,inactive
COc1cc2c(Nc3cccc(NC(=O)c4ccccc4)c3)ncnc2cc1OCCCN1CCOCC1,100% (active),-14%,5%,101% (active),inactive,inactive,inactive,inactive
NS(=O)(=O)NCCCN1CCN(c2ccccc2)CC1,73% (active),2%,-2%,90% (active),inactive,inactive,inactive,inactive
COc1ccc(CNCc2ccc(-c3cccc(-c4nc5ccc(C(F)(F)F)cc5[nH]4)c3)cc2)cc1,100% (active),59% (active),-8%,102% (active),inactive,inactive,inactive,inactive
O=S(=O)(/C=C/c1ccccc1)N(Cc1ccc(-c2ccc(CNCCOc3ccccc3)cc2)cc1)CC1CCCCN1 (stereo not drawn),95% (active),99% (active),4%,99% (active),inactive,inactive,inactive,inactive
CN(CCC(CCN1CCC(c2c[nH]c3ccccc23)CC1)c1ccccc1)C(=O)Nc1ccc(Cl)c(Cl)c1 (stereo not drawn),21%,50% (active),3%,91% (active),inactive,inactive,inactive,inactive
COc1ccc2cc(-c3nc(-c4c(Cl)cccc4Cl)[nH]c3-c3ccnc(NCCCN4CCCCC4C)c3)ccc2c1 (stereo not drawn),86% (active),19%,-1%,94% (active),inactive,inactive,inactive,inactive
COc1ccc2nccc([C@@H](O)CN3CCC(NS(=O)(=O)c4cc5c(cc4Cl)SCC(=O)N5)CC3)c2c1,0%,5%,0%,88% (active),inactive,inactive,inactive,inactive
O=C(Cn1c(SCc2cccc(F)c2F)cc(=O)c2ccccc21)N(CCn1ccnc1)Cc1ccc(-c2ccc(C(F)(F)F)cc2)cc1,94% (active),20%,-2%,100% (active),inactive,inactive,inactive,inactive
NC(N)=NC(=O)Nc1cc(Cl)c(F)c(Cl)c1,64% (active),22%,-4%,100% (active),inactive,inactive,inactive,inactive
CC(C)(C)C1CCC(C(=O)c2ccc3ccccc3c2O)CC1 (stereo not drawn),63% (active),-4%,-1%,83% (active),inactive,inactive,inactive,inactive
COc1cc(NC(=O)N2CCc3ccc(OCCN4CCCCC4)cc32)cc(C(F)(F)F)c1,93% (active),9%,6%,101% (active),inactive,inactive,inactive,inactive
Cn1cncc1CCCN(Cc1ccc(-c2ccc(C(F)(F)F)cc2)cc1)C(=O)Cn1c(CCc2cccc(F)c2F)cc(=O)c2cccnc21,59% (active),17%,-2%,85% (active),inactive,inactive,inactive,inactive
O=C(/C=C/c1ccc(Cl)c(Cl)c1)NCCCCCN1CCC(NC(=O)Nc2cc(F)ccc2F)CC1,22%,78% (active),3%,98% (active),inactive,inactive,inactive,inactive
O=C(NCC1CCC(C(=O)NCCN2CCCCC2)CC1)c1ccc(O)c(-c2ccc(Cl)c(Cl)c2)c1 (stereo not drawn),22%,-5%,-1%,91% (active),inactive,inactive,inactive,inactive
CCc1cn2c3c(cc(C(=O)N[C@@H](Cc4ccccc4)[C@H](O)CNC(C)C)cc13)N(C)S(=O)(=O)C2,98% (active),16%,8%,98% (active),inactive,inactive,inactive,inactive

Structure (SMILES),growth inhibition [1],inhibition [2],inhibition [3],growth inhibition [4],outcome [5],outcome [6],outcome [7],outcome [8]
COc1ccc(C(O)CNC(C)CCc2ccc(F)cc2)cc1C(F)(F)F (stereo not drawn),98% (active),92% (active),3%,99% (active),inactive,inactive,inactive,inactive
CC(=O)Nc1ccc(CN(C)C2CCN(c3cc(NC(=O)c4cccc(C)c4)ccn3)CC2)cc1,13%,-2%,-1%,94% (active),inactive,inactive,inactive,inactive
Cc1ccccc1Oc1nc2ccccc2nc1SCC(=O)NC(C)C,55% (active),-14%,-1%,97% (active),inactive,inactive,inactive,inactive
Cc1[nH]c(C)c(-c2ccc(-c3ccc(F)cc3)cc2)c(=O)c1Br,52% (active),12%,2%,94% (active),inactive,inactive,inactive,inactive
Cn1nccc1C(=O)NCCNCc1ccc(-c2ccc(-c3nc4ccc(F)cc4[nH]3)cc2)cc1,98% (active),28%,-5%,101% (active),inactive,inactive,inactive,inactive
CC1CCN(Cc2ccc(NC(=O)c3cc4ccc5cccnc5c4[nH]3)cc2)CC1,93% (active),10%,-1%,101% (active),inactive,inactive,inactive,inactive
S=C(NCCCCCN1CCC(c2c[nH]c3ccccc23)CC1)Nc1cc(Cl)cc(Cl)c1,35%,25%,-4%,100% (active),inactive,inactive,inactive,inactive
CC(CN1CCN(C)CC1)C(=O)Nc1cccc(-c2ccc(-c3nc4ccccc4[nH]3)cc2)c1 (stereo not drawn),38%,2%,-1%,95% (active),inactive,inactive,inactive,inactive
C(=Cc1nc2ccccc2s1)c1ccc2c(c1)OCCO2,96% (active),13%,1%,98% (active),inactive,inactive,inactive,inactive
COc1ccc2ncc(F)c(CCN3C[C@H](CNCc4ccc5oc(=O)ccc5c4)[C@H](O)C3)c2n1,6%,18%,3%,89% (active),inactive,inactive,inactive,inactive
CCCCNC(=O)[C@H](CC1CCCCC1)NC(=O)c1ccc(O)c(-c2ccc(OC)cc2)c1,12%,-8%,5%,89% (active),inactive,inactive,inactive,inactive
CCOC(=O)c1c(NC(=O)c2ccccc2)sc2c(O)c(CN(CC)CC)ccc12,100% (active),9%,4%,100% (active),inactive,inactive,inactive,inactive
O=C(Nc1ccc2c(c1)CCN2C1CCN(Cc2ccc(F)cc2Cl)C1)c1ccco1 (stereo not drawn),96% (active),4%,2%,97% (active),inactive,inactive,inactive,inactive
Cc1c(C)n(C2CCCC2)c2ncnc(OC3CCN(CC(=O)NC4CC4)CC3)c12,92% (active),13%,-4%,95% (active),inactive,inactive,inactive,inactive
Cn1cc(CCNc2ccnc(NCCc3coc4ccccc34)n2)c2ccccc21,28%,26%,6%,87% (active),inactive,inactive,inactive,inactive
COc1cc(Cc2cnc(N)nc2N)cc(OCCCCCC(=O)O)c1OC,2%,-16%,-4%,95% (active),inactive,inactive,inactive,inactive
O=C(Nc1ccc2c(c1)CCC2)c1ccc(CN2CCCN(Cc3cccc(O)c3)CC2)cc1,46%,45%,-1%,88% (active),inactive,inactive,inactive,inactive
CCN(CCCN1CCCCC1)c1cc(C)nc(Nc2ccc(OC)cc2)n1,24%,23%,-6%,100% (active),inactive,inactive,inactive,inactive
